Reference: the supplement of paper PMC6555819

Assays:
Experiment in all cases: PBM binding z-score (relative to random genomic background probes); higher = stronger binding; sequences stand for … in GC…GCGATTGACAGCGTAGAATGAAGG
[1] = test system: FXR:RXRa (NR concentration 270 nM, RXRa partner concentration 90 nM)
How it was run: (§1)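 Each nuclear receptor dimer, without ligand, was incubated for 1 h on custom Agilent 4×180K protein-binding microarrays. Binding was detected with antibodies against each partner (one per run), and scanned fluorescence was regression-normalized. The binding z-scores are referenced to random human genomic background probes.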

[2] = test system: LXRa:RXRa (NR concentration 270 nM, RXRa partner concentration 90 nM)
How it was run: as §1

[3] = test system: LXRa homodimer (NR concentration 270 nM)
How it was run: as §1

[4] = test system: LXRb:RXRa (NR concentration 270 nM, RXRa partner concentration 90 nM)
How it was run: as §1

[5] = test system: LXRb homodimer (NR concentration 270 nM)
How it was run: as §1

[6] = test system: PPARa:RXRa (NR concentration 270 nM, RXRa partner concentration 90 nM)
How it was run: as §1

[7] = test system: PPARg:RXRa (NR concentration 180 nM, RXRa partner concentration 90 nM)
How it was run: as §1

[8] = test system: PPARg:RXRa 270nM:90nM, anti-RXR (NR concentration 270 nM, RXRa partner concentration 90 nM)
How it was run: as §1

[9] = test system: PPARg:RXRa 30nM:10nM, anti-RXR (NR concentration 30 nM, RXRa partner concentration 10 nM)
How it was run: as §1

[10] = test system: PPARg:RXRa 90nM:30nM, anti-RXR (NR concentration 90 nM, RXRa partner concentration 30 nM)
How it was run: as §1

| Sequence | PBM binding z-score [1] | PBM binding z-score [2] | PBM binding z-score [3] | PBM binding z-score [4] | PBM binding z-score [5] | PBM binding z-score [6] | PBM binding z-score [7] | PBM binding z-score [8] | PBM binding z-score [9] | PBM binding z-score [10] |
| --- | --- | --- | --- | --- | --- | --- | --- | --- | --- | --- |
| CGTCCAAGGTCAAAGAGGTCAGTGAATGCCGAGT | 7.54 | 6.09 | 4.44 | 5.48 | 1.51 | 5.88 | 5.22 | 5.89 | 2.41 | 4.63 |
| TCTGCCAGGTCAGTTGGTCAGCTAACGAGCTGCC | 1.42 | 0.919 | -0.414 | 0.653 | 0.604 | 1.61 | -0.0729 | 1.28 | 1.13 | 0.918 |
| ATCTCTACGTAAAGTTCAGTGAAAGATCGATAGA | 0.641 | 1.57 | 1.36 | 1.02 | 1.16 | 1.36 | 1.04 | 2.47 | 1.02 | 1.96 |
| CGAACGAGGGCATGAGTTGATAGTAAATGCCGAT | 0.719 | 0.489 | -0.433 | 0.273 | -0.709 | 1.27 | 1.45 | 1.26 | 0.122 | 0.578 |
| GATACAGGGGCAGCTAGAGGCCAGAGTATGGAAA | 0.0694 | 0.017 | -0.177 | 0.453 | -0.405 | 0.26 | 0.483 | 0.296 | -0.0735 | -0.078 |
| TCTGCTAGGTGAGTTGGTCAGCTAACGAGCTGCC | -0.433 | -0.56 | -0.902 | -0.937 | -0.888 | -0.304 | -0.825 | 0.406 | 0.873 | 0.748 |
| TCGCCTAGGTCATTCAGGGGCCAGTATAGAAAGC | 4.82 | 3.45 | 0.443 | 3.13 | 0.742 | 3.8 | 1.91 | 2.45 | 2.3 | 2.02 |
| TCCTATAGGTAAATGCTAGGTGAAAGTCCGATCT | 0.02 | 0.489 | -0.157 | 0.379 | -0.293 | 1.16 | 0.318 | 1.7 | 2.99 | 2.19 |
| CGTCCAAGGCCAAGGTCAGTGAAAGAGACTCGAA | 1.58 | 1.15 | -0.343 | 1.21 | -0.878 | 2.04 | 0.804 | 0.725 | -0.305 | 0.665 |
| CCAGACAGGTGTGAAGGTAACTCAGCCTCGATTA | -0.289 | -0.378 | 0.0718 | -0.315 | -0.724 | -0.298 | 0.084 | -0.131 | -0.615 | -0.443 |
| GCTATTTGGTCAGTAAAAGGTCACACACCGGTCG | 3.6 | 4.54 | 5.27 | 4.71 | 1.54 | 4.7 | 3.46 | 4.72 | 2.76 | 4.46 |
| CCTAGCAGGCCAATCTGGATCACTCAAGGCTTGA | -0.3 | -0.327 | -0.53 | -0.467 | -0.696 | -0.131 | 0.141 | -0.529 | -0.702 | -0.514 |
| CAAACTAGGTCACAGAGGTCAAAGACCGTGCGTA | 7.36 | 6.53 | 6.56 | 5.93 | 1.73 | 6.52 | 10.5 | 8.43 | 6.84 | 8.38 |
| TGAATGAGGTTAAAGATCAGGGAGCGTGGCGTCG | 2.85 | 2.34 | -0.379 | 1.14 | 0.0684 | 4.39 | 5.63 | 5.88 | 5.47 | 6.49 |
| TTAACAAGGTGAGCTGAGGTCGTTGATCCAACTC | 1.71 | 1.21 | -0.57 | 0.45 | -0.886 | 1.72 | 0.604 | 0.987 | 0.415 | 0.24 |
| CCTTACGGGTCACTCGAGGTTATAGCATCGGAGT | 5.2 | 7.76 | 3.19 | 5.72 | -0.178 | 5.01 | 4.03 | 4.33 | 1.41 | 3.01 |
| GGAATGAGGGCAAGTTGATAGCAGAGTTTGATGG | 1.28 | 0.752 | -0.149 | 0.54 | 0.0849 | 2.08 | 1.6 | 1.56 | 0.431 | 0.993 |
| CCTACTGGGCCATTCAGCGGTCATTGATCATATG | -0.0404 | 0.756 | 3.78 | 0.208 | -0.516 | 0.727 | 0.533 | 0.538 | -0.375 | 0.242 |
| GCTAGTTGGTAAGTAAAAGGTCACACACCGGTCG | 2.63 | 4.22 | 4.45 | 3.94 | 0.812 | 4.58 | 4.49 | 6.32 | 4.94 | 6.92 |
| CGTCCAAGGTCATAGTAGGTCAGTGAAGACAGAT | 7.5 | 7.17 | 4.25 | 5.79 | 1.31 | 5.54 | 5.27 | 5.42 | 2.67 | 4.32 |
| CCGACTGGGGCATAAGGTGACCATAAGCCAGCCC | -0.111 | -0.426 | -0.561 | -0.432 | -1.62 | 1.3 | 2.04 | 2.92 | 0.757 | 2.38 |
| CGTCCAAGGTCAGAGAGTTCAGTGAATGCCGAGT | 5.22 | 4.79 | 3.36 | 3 | -0.278 | 3.89 | 2.14 | 2.83 | 0.445 | 1.82 |
| TAGCCTAGGTCATTAGGCCAGTATAGTACGCATC | 3.64 | 2.91 | 0.7 | 1.88 | 0.111 | 3.31 | 3.34 | 3.34 | 1.05 | 2.14 |
| CCTACTGGGCCAAACGTCATTGATTCCAATGCTC | -0.411 | -0.228 | -0.236 | -0.0474 | -0.218 | 2.31 | 4.96 | 6.47 | 5.56 | 6.79 |
